Values joined by “and” are separate entries in the source; they are usually repeats but may differ in a detail not shown here. Identical values can stand only once. Results filed as inconclusive are left out. Unmarked numbers belong to inactive results. Active and inactive are the calls of the source. Calls come from the whole dose curve; as a rule, active = well fitted curve in the direction sought with a large enough effect; inconclusive = small, poorly fitted or top-dose-only effect, or another doubt; inactive = no such curve, though single readings can be large; an effect the other way counts as inactive or inconclusive. Residues, ends and D or L forms follow the SMILES beside them. *: point of attachment. Cbz = O=C(OCc1ccccc1)*
What was measured:
[1] = system: CRL-7250; assay: Cytotoxic Profiling of Annotated Libraries Using Quantitative High-Throughput Screening (AID 1296008); conditions: Five cell lines viability, CellTiter-Glo ATP luminescence, 48-72 h; max response: active compounds read low; note: nearly all actives have a fitted effect of over 60% in size
Method in brief: (§1)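 Cytotoxicity was measured as CellTiter-Glo ATP luminescence, read after 10 min at room temperature. Compound treatment of the cells lasted 48 or 72 hr at 37 degrees Celsius in a qHTS format.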

[2] = system: HEK293; assay: as above; conditions: Five cell lines viability, CellTiter-Glo ATP luminescence, 48-72 h; max response: active compounds read low
Method in brief: as §1

[3] = system: HaCat; assay: as above; conditions: Five cell lines viability, CellTiter-Glo ATP luminescence, 48-72 h; max response: active compounds read low
Method in brief: as §1

[4] = system: NIH3T3; assay: as above; conditions: Five cell lines viability, CellTiter-Glo ATP luminescence, 48-72 h; max response: active compounds read low
Method in brief: as §1

[5] = system: MKL-1; assay: qHTS assay to identify novel small-molecules to repurpose for Merkel cell carcinoma treatment (AID 1296009); conditions: MCC and control cell lines, CellTiter-Glo viability, 72 h; series mostly up to 46 µM; note: nearly all actives have a fitted effect of over 60% in size
Method in brief: (§2)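 72 hr, 37 degree celsius; NPC 8-pt / MIPE 11-pt dose response; compound pinned in DMSO; CellTiter-Glo, 10 min RT, luminescence; normalized to no-cell and DMSO controls.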

[6] = system: WaGa; assay: as above; conditions: MCC and control cell lines, CellTiter-Glo viability, 72 h; series mostly up to 46 µM
Method in brief: as §2

[7] = system: KB-3-1; assay: Cytotoxic Profiling of Annotated Libraries Using Quantitative High-Throughput Screening (AID 1296008); conditions: Five cell lines viability, CellTiter-Glo ATP luminescence, 48-72 h; max response: active compounds read low; note: nearly all actives have a fitted effect of over 60% in size
Method in brief: as §1

[8] = system: MKL-2; assay: qHTS assay to identify novel small-molecules to repurpose for Merkel cell carcinoma treatment (AID 1296009); conditions: MCC and control cell lines, CellTiter-Glo viability, 72 h; series mostly up to 46 µM; note: nearly all actives have a fitted effect of over 60% in size
Method in brief: as §2

[9] = system: UISO; assay: as above; conditions: MCC and control cell lines, CellTiter-Glo viability, 72 h; series mostly up to 46 µM
Method in brief: as §2

[10] = system: MCC-13; assay: as above; conditions: MCC and control cell lines, CellTiter-Glo viability, 72 h; series mostly up to 46 µM
Method in brief: as §2

[11] = system: MCC-26; assay: as above; conditions: MCC and control cell lines, CellTiter-Glo viability, 72 h; series mostly up to 46 µM
Method in brief: as §2

[12] = system: C33A; assay: Primary qHTS to identify gynecologic anti-cancer compounds using libraries of approved drugs and bioactive compounds (AID 1345084); conditions: Gynecologic cancer cell panel viability, ATPlite luminescence, 48 h; series mostly up to 57.5 µM; note: nearly all actives have a fitted effect of over 55% in size
Method in brief: (§3)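 Five-concentration response, 48 h; readout is ATP-driven luciferase luminescence.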

[13] = system: CASKI; assay: as above; conditions: Gynecologic cancer cell panel viability, ATPlite luminescence, 48 h; series mostly up to 57.5 µM
Method in brief: as §3

[14] = system: Hek293T; assay: as above; conditions: Gynecologic cancer cell panel viability, ATPlite luminescence, 48 h, control line for the selectivity index; series mostly up to 57.5 µM
Method in brief: as §3

[15] = system: HEK293T; assay: qHTS assay to identify novel small-molecules to repurpose for Merkel cell carcinoma treatment (AID 1296009); conditions: MCC and control cell lines, CellTiter-Glo viability, 72 h; series mostly up to 44.8 µM; note: nearly all actives have a fitted effect of over 60% in size
Method in brief: as §2

[16] = system: NIH3T3; assay: as above; conditions: MCC and control cell lines, CellTiter-Glo viability, 72 h; at 44.8 µM (top of the series) unless noted
Method in brief: as §2

[17] = system: Es-2; assay: Primary qHTS to identify gynecologic anti-cancer compounds using libraries of approved drugs and bioactive compounds (AID 1345084); conditions: Gynecologic cancer cell panel viability, ATPlite luminescence, 48 h; series mostly up to 57.5 µM; note: nearly all actives have a fitted effect of over 55% in size
Method in brief: as §3

[18] = system: JEG-3; assay: as above; conditions: Gynecologic cancer cell panel viability, ATPlite luminescence, 48 h; series mostly up to 57.5 µM
Method in brief: as §3
% is set by controls: 0 for no effect and ±100 for the full control effect; potency is the fitted concentration of half-maximal effect.

COc1cc(C(=O)NC2CCN(C)CC2)ccc1Nc1ncc2c(n1)N(C1CCCC1)CCC(=O)N2C(C)C
max response [1]: -17.1%
Potency [2]: 8.33 µM (active)
max response [3]: -42.1%
Potency [4]: 1.32 µM (active)
Potency [5]: 2.35 µM (active)
Potency [6]: 1.87 µM (active)

COc1ccc(C=Cc2cc(OC)c(OC)c(OC)c2)cc1NC(=O)[C@H](N)CO
Potency [1]: 33.2 nM (active)
Potency [2]: 0.0037 µM (active)
max response [3]: 4.22%
Potency [7]: 0.003 µM (active)
Potency [8]: 0.0066 µM (active)
Potency [9]: 0.0053 µM (active)

Nc1ncn([C@@H]2O[C@H](CO)[C@@H](O)[C@@H]2O)c(=O)n1
Potency [1]: 5260 nM (active)
Potency [2]: 4.18 µM (active)
max response [3]: -5.4%
Potency [7]: 8.33 µM (active)
Potency [5]: inactive
Potency [8]: inactive

O=C(O)C[C@H](O)C[C@H](O)C=Cc1c(C2CC2)nc2ccccc2c1-c1ccc(F)cc1
Potency [1]: 662 nM (active)
Potency [2]: 9.35 µM (active)
Potency [3]: 4.69 µM (active)
Potency [4]: 20.9 µM (active)
Potency [10]: 5.9 µM (active)
Potency [5]: 5.9 µM (active)
Potency [8]: 3.32 µM (active)
Potency [9]: 2.35 µM (active)
Potency [6]: 7.43 µM (active)

C=CCNC1=C2C[C@@H](C)C[C@H](OC)[C@@H](O)[C@@H](C)C=C(C)[C@H](OC(N)=O)[C@@H](OC)C=CC=C(C)C(=O)NC(=CC1=O)C2=O
Potency [1]: 296 nM (active)
Potency [2]: 0.935 µM (active)
Potency [3]: 0.59 µM (active)
Potency [7]: 0.105 µM (active)
Potency [4]: 0.526 µM (active)
Potency [10]: 3.72 µM (active)
Potency [9]: 1.48 µM (active)
Potency [6]: 1.66 µM (active)

CC(C)C[C@@H](C=O)NC(=O)[C@H](CC(C)C)NC(=O)[C@H](CC(C)C)NC(=O)OCc1ccccc1 (Cbz-Leu-Leu-Leu-aldehyde)
Potency [1]: 1660 nM (active)
Potency [2]: 1.05 µM (active)
Potency [3]: 3.32 µM (active)
Potency [4]: 2.96 µM (active)
Potency [10]: 2.64 µM (active)
Potency [11]: 2.35 µM (active)
Potency [5]: 0.935 µM (active)
Potency [8]: 0.743 µM (active)
Potency [9]: 1.18 µM (active)
Potency [6]: 0.935 µM (active)

Nc1nc(=O)n([C@H]2C[C@H](O)[C@@H](CO)O2)cc1F
outcome [1]: inactive
Potency [2]: 0.0743 µM (active)
Potency [3]: 0.0118 µM (active)
Potency [7]: 11.8 µM (active)
Potency [4]: 0.0083 µM (active)
Potency [11]: inactive
Potency [8]: inactive
Potency [9]: 0.209 µM (active)
Potency [6]: 0.0935 µM (active)

c1cncc(CN2CCC(n3ncc4c(N5CCOCC5)nc(-c5ccc6[nH]ccc6c5)nc43)CC2)c1
Potency [1]: 4.18 µM (active) and 7.31 µM (active)
Potency [2]: 5.8 µM (active)
Potency [3]: 14.8 µM (active) and 18.4 µM (active)
Potency [7]: 10.3 µM (active)
Potency [4]: 9.35 µM (active) and 5.17 µM (active)
Potency [5]: inactive
Potency [12]: 31.6 µM (active)
Potency [13]: 10 µM (active)
Potency [14]: 11.2 µM (active)

C[C@@H]1CC[C@@]2(OC1)OC1CC3C4CC=C5CC(O)CCC5(C)C4CCC3(C)C1[C@@H]2C (stereo not given in full)
max response [1]: -6.42%
Potency [2]: 10.5 µM (active)
max response [7]: -6.71%
max response [4]: -12.1%
Potency [10]: inactive
Potency [11]: inactive
Potency [5]: inactive
Potency [8]: inactive
Potency [9]: inactive
Potency [6]: inactive

CN(CC(=O)N(Cc1ccc(C2CCCCC2)cc1)c1ccc(C(=O)O)c(O)c1)S(=O)(=O)c1c(F)c(F)c(F)c(F)c1F
outcome [1]: inactive
outcome [2]: inactive
max response [3]: -3.31%
outcome [4]: inactive
Potency [15]: inactive
Potency [11]: inactive
Potency [5]: 8.33 µM (active)
outcome [16]: inactive
Potency [9]: inactive
Potency [6]: 6.62 µM (active)

CCS(=O)(=O)Nc1ccc2[nH]c(O)c(C(=Nc3ccc(CN4CCCCC4)cc3)c3ccccc3)c2c1
Potency [1]: 1320 nM (active)
Potency [2]: 0.743 µM (active)
Potency [7]: 9.35 µM (active)
Potency [4]: 0.264 µM (active)
Potency [10]: 5.26 µM (active)
Potency [11]: 1.48 µM (active)
Potency [8]: inactive
Potency [9]: 20.9 µM (active)

CC1=C(C(=O)Nc2cc3cn[nH]c3cc2F)C(c2ccc(Cl)cc2F)N=C(c2ccnc(Cl)c2)N1 (stereo not given)
max response [1]: -26.3%
Potency [2]: 13.2 µM (active)
max response [3]: -46.1%
Potency [4]: 11.8 µM (active)
Potency [11]: inactive
Potency [8]: 20.9 µM (active)
Potency [6]: 10.5 µM (active)
Potency [13]: inactive
Potency [17]: inactive
Potency [14]: inactive
Potency [18]: inactive

NC(=O)c1ncn([C@@H]2O[C@H](CO)[C@@H](O)[C@@H]2O)c1O
max response [1]: -0.101%
max response [2]: 1.7%
max response [3]: 4.1%
max response [7]: 6.36%
Potency [10]: inactive
Potency [11]: inactive
Potency [5]: inactive
Potency [8]: inactive
Potency [9]: inactive
Potency [6]: inactive

CNC(=O)c1cccc(-c2ccc3c(N4CCOC[C@H]4C)nc(N4CCOC[C@H]4C)nc3n2)c1
Potency [1]: 46.9 nM (active)
Potency [2]: 0.105 µM (active)
Potency [3]: 10.5 µM (active)
Potency [7]: 0.118 µM (active)
Potency [4]: 0.418 µM (active)
Potency [8]: inactive
Potency [9]: 0.166 µM (active)

CCOC(=O)C1=C(C)NC(=S)NC1c1cccc(O)c1 (stereo not given)
max response [1]: -18.5%
Potency [2]: 0.0132 µM (active)
max response [3]: -10%
Potency [7]: 0.0469 µM (active)
Potency [10]: 1.48 µM (active)
Potency [8]: inactive
Potency [9]: 0.148 µM (active)
Potency [6]: 0.0526 µM (active)

COc1cccc2c1C(=O)c1c(O)c3c(c(O)c1C2=O)C[C@@](O)(C(=O)CO)C[C@H]3O[C@H]1C[C@H](N)[C@H](O)[C@H](C)O1
Potency [1]: 418 nM (active)
Potency [2]: 0.059 µM (active)
Potency [3]: 0.264 µM (active)
Potency [7]: 0.526 µM (active)
Potency [10]: 2.64 µM (active)
Potency [11]: 2.35 µM (active)
Potency [5]: 0.118 µM (active)
Potency [6]: 0.0743 µM (active)
